In PubChem BioAssay AID2058 (Sanford-Burnham Center for Chemical Genomics, 2009):
Hit rate of the full screen: of about 290,000 compounds, about 150 (0.052%) were called active.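 How the source made its calls: active means inhibition of at least 50% with at least 30 cells and total cytoplasm GFP at most 10,000,000; inconclusive means under 30 cells or total GFP of 10,000,000 plus; inactive means the rest.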 This excerpt belongs to a sample that is enriched for actives. Potency and affinity values are given separately.

target: G-protein coupled receptor 35 (Homo sapiens) (UniProt Q9HC97); test: inhibition of zaprinast-stimulated GPR35 beta-arrestin translocation – imaging, U2OS, beta-arrestin-GFP, zaprinast agonist, primary screen (AID 2058); conditions: zaprinast antagonism, at 10 µM, stronger effect = higher value
Sequence (Q9HC97 whole entry, looked up): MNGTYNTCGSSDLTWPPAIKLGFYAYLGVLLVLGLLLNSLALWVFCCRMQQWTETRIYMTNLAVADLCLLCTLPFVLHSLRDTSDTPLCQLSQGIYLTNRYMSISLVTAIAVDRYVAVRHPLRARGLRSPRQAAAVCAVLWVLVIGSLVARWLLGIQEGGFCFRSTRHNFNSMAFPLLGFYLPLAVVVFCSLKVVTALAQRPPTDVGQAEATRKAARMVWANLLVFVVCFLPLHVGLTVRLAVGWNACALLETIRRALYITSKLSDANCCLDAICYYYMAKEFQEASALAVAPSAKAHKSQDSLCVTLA

inhibition, inactive:
CCOC(=O)c1ccc(NC(=O)CCc2c(C)nc3ncnn3c2C)cc1 10.9%
COc1ccc(NC(=O)c2cc3c([nH]c4ccccc43)c(C)n2)cc1 -5.7%
CC1(C)CCCC2=C1CC1C(=O)N(O)C(=O)C1C2 (stereo not drawn) 2.3%
Cc1ccccc1Nc1nnc(SCC(=O)NCc2cccs2)s1 0%
CCOC(=O)N1CC=C2C(C#N)=C(N)C(C#N)(C#N)[C@H](c3ccccc3OCC)[C@H]2C1 2.1%
Cc1ccc(Cn2ncc3c(N4CCN(Cc5ccc(Cl)cc5)CC4)ncnc32)cc1 11.6%
Cc1nn(-c2ccccc2)nc1C(N)=O 12.1%
COc1ccc(/C=C(\C#N)C(=O)NC(C)c2ccccc2)cc1O (stereo not drawn) 9.9%
COc1ccc(/C=N/n2cnc3c([nH]c4ccc(C)cc43)c2=O)cc1CN1CCCC1 1.2%
CC(CCc1ccccc1)NC(=O)CCN1N=C(c2ccccc2)CCC1=O (stereo not drawn) -14.8%
O=C(O)c1ccc(Nc2cc(Cl)c3nonc3c2[N+](=O)[O-])cc1 8.7%
O=C(CCCN1C(=O)/C(=C\c2cccs2)SC1=S)Nc1ccc(C(=O)O)cc1 13.3%
Cc1cc(NC(=O)CSc2nnc(-c3c[nH]c4ccccc34)n2-c2ccc(Cl)cc2)no1 3.9%
Oc1ccc(Nc2nc(-c3ccccc3F)nc3ccccc23)cc1 -5.3%
N#CC1=C(N)C(C#N)(C#N)[C@H](c2ccncc2)[C@H]2CN(C(=O)OCc3ccccc3)CC=C12 1%
N#C/C(=C/c1ccc(N2CCCCC2)cc1)c1cccc(F)c1 11.7%
CC(NC(=O)NC1CCCCC1)c1ccccc1 (stereo not drawn) 5.6%
CCN(CC)S(=O)(=O)c1ccc(Cl)c(NC(=O)c2cc(Cl)ccc2Cl)c1 7.1%
Cc1nc(N2CCCCC2)c2c(C)c(C(=O)Nc3cccc(C(F)(F)F)c3)sc2n1 14.1%
CCOc1ccc(/C=C/C(=O)c2ccccc2)cc1 7%
CCn1c(Oc2ccc(F)cc2)nc2c1c(=O)n(C)c(=O)n2C 5.5%
CCC(Oc1ccc2ccccc2c1)C(=O)O (stereo not drawn) 6.8%
NNC(=O)c1oc2nc(-c3cccs3)cc(-c3ccco3)c2c1N -11.1%
CC1Sc2ccc(S(=O)(=O)CCC(=O)NCc3ccc(Cl)cc3)cc2NC1=O (stereo not drawn) 7.8%
COC(=O)c1cnn(-c2ccc(F)cc2F)c1/C=N/NC(N)=S 17.4%
CCOc1cc(/C=C(\C#N)c2nc3ccccc3[nH]2)ccc1OC(C)C(=O)O (stereo not drawn) 9.3%
CCc1ccccc1NC(=O)c1cccc(NC(=O)/C=C/c2ccco2)c1 10.4%
COc1ccc(N=C2S/C(=C\c3ccc(OCC(=O)O)cc3)C(=O)N2CCc2c[nH]c3ccccc23)cc1 -10.9%
CCOc1ccccc1CNc1nnnn1C 2.8%
Cc1ccc(-c2nnc(N3CC(C)OC(C)C3)c3ccccc23)cc1 (stereo not drawn) 13.6%
Cc1[nH]c(=O)[nH]c(=O)c1S(=O)(=O)N1CCCC(C(=O)N2CCN(c3ccccc3Cl)CC2)C1 (stereo not drawn) 3.5%
COc1ccc(S(=O)(=O)N2CCN(c3ccccn3)CC2)cc1OC 2.6%
COc1ccc(C2c3c(ccc4ccccc34)Oc3ncn4nc(CO/N=C/c5ccccc5)nc4c32)cc1 (stereo not drawn) -1.8%
CCCCOC(=O)c1ccc(NC(=O)c2ccccc2OC)cc1 12.9%
CCCCC1=CC2=CC(=O)C(C)(OC(=O)CC)C(=O)C2=CN1C(CO)CO (stereo not drawn) -6.6%
Cc1ccc(-c2nc3ncccc3n2O)cc1 2.4%
O=[N+]([O-])c1c(-c2cn[nH]c2)n[nH]c1-c1cn[nH]c1 -2%
Cc1c(NC(=S)N/N=C/c2ccc(N(C)C)cc2)c(=O)n(-c2ccccc2)n1C 5.5%
COc1ccc(C)cc1Nc1n[n+](-c2ccccc2)c(-c2ccc(C(=O)O)cc2)s1 7.9%
Cc1cc(-c2nnc(SCC(=O)Nc3ccccc3Cl)n2C)no1 18.2%
O=C(Nc1ccc(N2CCOCC2)cc1)c1ccc([N+](=O)[O-])cc1 14.4%
O=C(Nc1ccccc1)C1=C[C@@H](c2csc3ccccc23)C[C@@H](OCc2ccc(CO)cc2)O1 -24.8%
COc1cccc(/C=C2/SC(=S)N(CCCC(=O)Nc3ccc(O)cc3)C2=O)c1 24%
O=C(NCc1nnc(SCc2ccc(F)cc2)n1-c1ccccc1)C12CC3CC(CC(C3)C1)C2 -5.2%
N/C(=N\OC(=O)COc1ccccc1)c1ccncc1 -1.4%
Oc1ccc(/C=N/Nc2nc(-c3cccnc3)nc3ccccc23)c(O)c1 8.3%
NC1=NC(=O)C2(COC(c3cccnc3)OC2)S1 (stereo not drawn) -12.6%
COc1cc(N2CCCC2)c(OC)cc1/C=C(/C#N)c1cccc(F)c1 30.4%
CC1Cc2ccccc2N1C(=O)CN(C)S(=O)(=O)c1cccc2cccnc12 (stereo not drawn) -6.9%
COc1ccc([C@@H]2[C@H]3CN(C(C)=O)CC=C3C(C#N)=C(N)C2(C#N)C#N)c2ccccc12 -18.9%
O=C(O)c1ccc(COc2ccccc2[N+](=O)[O-])o1 9.8%

inhibition, active:
CC(=C\c1ccccc1)/C=C1/SC(=O)N(CCCC(=O)Nc2ccc(C(=O)O)cc2)C1=O 108%
CC(=O)N1C=Cc2c(c(C)c3c([nH]c4ccccc43)c2C)C1 71.5%
CCN1CC=C2C(C#N)=C(N)C(C#N)(C#N)C(CCc3ccccc3)C2C1 (stereo not drawn) 90.4%
Cc1[nH]c2ccccc2c1/C=C/c1cc[n+](C)cc1 71.2%
CCOc1cc(N(CC)CC)ccc1/C=C(/C#N)c1nc2ccccc2[nH]1 99.9%
O=C1/C(=C\c2cc([N+](=O)[O-])ccc2O)SC(=S)N1Cc1ccc(Cl)cc1 61.1%
Cn1ccc(=Nc2ccc(NC(=O)c3ccc(N=c4ccn(C)c5ccc([N+](=O)[O-])cc45)cc3)cc2)cc1 53.5%
